From PubChem BioAssay (Tox21)
Results filed as inconclusive are left out. A number with no mark means an inactive call. Calls of active or inactive are those of the source. Calls come from the whole dose curve; as a rule, active = well fitted inhibition curve with a large enough effect in the repeat runs; inconclusive = weak or mixed curves, or effect the other way; inactive = no such curve, though single readings can be large or run the other way.

experiment: qHTS assay to identify small molecule antagonists of the retinoic acid receptor (RAR) signaling pathway (AID 1159552; note: nearly all actives have a fitted effect of over 50% in size); conditions: C3RL4 RARE luciferase reporter, retinol-stimulated, 6 h; series mostly up to 92.4 µM; activity, negative = inhibition: at the top concentration
From the text: National Center for Advancing Translational Sciences [NCATS]
NIH Chemical Genomics Center [NCGC]
U.S. Environmental Protection Agency [EPA]
National Institutes of Environmental Health Sciences [NIEHS]
National Toxicology Program [NTP]
U.S. Food and Drug Administration [FDA]
All-trans Retinoic acid (atRA) is the potent natural metabolite of retinol and plays an important role in normal embryonic development and maintenance of cellular phenotype in adult animals. atRA is the activating ligand for the retinoic acid receptors (RARs) which form heterodimers with retinoid X receptors (RXRs) on the retinoic acid response element (RARE). Through activation of the RAR/RXRs nuclear receptors, atRA regulates the transcription of a large number of protein-coding genes and regulatory RNAs. Intracellular levels of atRA are controlled by the retinol signaling pathway (RSP) that regulates the biosynthesis and catabolism of atRA to maintain physiological levels. Chemicals that interfere with the RSP can cause abnormal intracellular levels of atRA and therefore are potential developmental toxicants. To assess compounds for the potential adverse effect on embryonic development through interfering with retinol signaling, a cell-based RARE luciferase reporter gene assay was used. C3RL4 cell line (OARSA/CFSAN/FDA, Laurel, MD) was used to screen Tox21 10K compound library for identifying inhibitors of the RSP.
Tox21 Assay Protocol Summary:
C3RL4 cells were seeded at 1,000/well in 4 uL of assay medium into white solid 1,536-well tissue culture plates (Greiner Bio-One North America Inc. Monroe, NC) using a Multidrop Combi (Thermo Scientific, Waltham, MA) dispenser. After incubation at 37 C and 5% CO2 for an overnight, 23 nL of compounds dissolved in DMSO, positive control or DMSO only were transferred by a Pintool station (Kalypsys, San Diego, CA). One ul of 1 uM (final concentration) of Retinol was added right after the compound addition by using a Flying Reagent Dispenser (FRD) (Aurora Discovery, San Diego, CA). After 6 hr incubation at 37 C and 5% CO2, 5 uL of Amplite Luciferase reagent (AAT Bioquest Inc. Sunnyvale, CA) was added to each assay plate using an FRD. Luminescence was quantified on a ViewLux plate reader (PerkinElmer, Waltham, MA) after 30 min incubation at room temperature.
% is set by controls: 0 for no effect and ±100 for the full control effect.

**Q.** With CCCCCCCCCCCCCCCC(=O)OC(C)C as the compound, how does the outcome read?
**A.** inactive

**Q.** Which outcome does the source give for CC(C)(C)c1cc(Cc2cc(C(C)(C)C)c(O)c(C(C)(C)C)c2)cc(C(C)(C)C)c1O here?
**A.** inactive

**Q.** With O=C(O)c1ccc(C(=O)O)c(C(=O)O)c1 as the compound, how does the “activity, negative = inhibition” value read?
**A.** 12.2%

**Q.** Which outcome does the source give for NCCCCCCN here?
**A.** inactive

**Q.** Which outcome does the source give for O=C(OCC1CCC2OC2C1)C1CCC2OC2C1 (stereo not given) here?
**A.** inactive

**Q.** For C=C(C)C(=O)OCC(C)C, which outcome is on record?
**A.** inactive

**Q.** For c1ccc(Oc2ccccc2)cc1, which outcome is on record?
**A.** inactive

**Q.** With C=CC[N+](C)(C)CC=C as the compound, how does the outcome read?
**A.** inactive

**Q.** Which outcome does the source give for CCOCC(=O)O here?
**A.** inactive

**Q.** Which outcome does the source give for NC(=S)NNC(N)=S here?
**A.** inactive

**Q.** Which outcome does the source give for CCCCCCC=O here?
**A.** inactive

**Q.** Which outcome does the source give for CC(=O)OC1CC(C)OC(C)O1 (stereo not given) here?
**A.** inactive

**Q.** For COc1ccc([N+](=O)[O-])cc1N, which outcome is on record?
**A.** inactive

**Q.** With C[C@]12CCC(=O)C=C1CC[C@@H]1[C@@H]2[C@@H](O)C[C@@]2(C)[C@H]1CC[C@]2(O)C(=O)CO as the compound, how does the “activity, negative = inhibition” value read?
**A.** -25.5% [at 42.5 µM]

**Q.** For CCOCCOCCOCCO, which outcome is on record?
**A.** inactive

**Q.** With CC(=O)OCc1ccccc1 as the compound, how does the “activity, negative = inhibition” value read?
**A.** 15.7%

**Q.** Which outcome does the source give for CC(C)CCCCCCCOC(=O)CCCCC(=O)OCCCCCCCC(C)C here?
**A.** inactive

**Q.** For c1ccc2c(c1)Cc1ccccc1-2, which outcome is on record?
**A.** inactive

**Q.** Which outcome does the source give for CC(C)CC(=O)CC(C)CC(C)C (stereo not given) here?
**A.** inactive

**Q.** With CCNc1ccccc1 as the compound, how does the outcome read?
**A.** inactive

**Q.** With O=C1C(c2[nH]c3ccccc3c2O)=Nc2ccccc21 as the compound, how does the outcome read?
**A.** inactive

**Q.** With CC1(C)OC[C@@H]2O[C@@]3(C(=O)O)OC(C)(C)O[C@H]3[C@@H]2O1 as the compound, how does the “activity, negative = inhibition” value read?
**A.** -6.32% [at 42.5 µM]

**Q.** For CC(=O)OCc1ccco1, which outcome is on record?
**A.** inactive

**Q.** With CC(C)c1cccc(C(C)C)c1 as the compound, how does the outcome read?
**A.** inactive

**Q.** For O=C(O)CCCCCCCCC(=O)O, which outcome is on record?
**A.** inactive

**Q.** With CC(=O)Oc1ccc(C)cc1 as the compound, how does the outcome read?
**A.** inactive

**Q.** With COC(=O)c1cccnc1 as the compound, how does the outcome read?
**A.** inactive

**Q.** With Cc1ccc(S(=O)(=O)N=C=O)cc1 as the compound, how does the outcome read?
**A.** inactive

**Q.** Which outcome does the source give for O=C1CCCC1 here?
**A.** inactive

**Q.** With CCCCOC(=O)c1ccc(N)cc1 as the compound, how does the outcome read?
**A.** inactive

**Q.** Which outcome does the source give for C=Cc1ccc(C)cc1 here?
**A.** inactive

**Q.** Which outcome does the source give for CCCCCCCCCCN here?
**A.** inactive

**Q.** With C=C(C)CNCC as the compound, how does the outcome read?
**A.** inactive

**Q.** With CC(CCO)CC(C)(C)C (stereo not given) as the compound, how does the outcome read?
**A.** inactive

**Q.** With CNC(=S)N(C)C as the compound, how does the outcome read?
**A.** inactive

**Q.** With CCCCCCO as the compound, how does the outcome read?
**A.** inactive

**Q.** For COc1ccc(CCC(C)=O)cc1, which outcome is on record?
**A.** inactive

**Q.** Which outcome does the source give for CCOC(=O)c1ccc(N)cc1 here?
**A.** inactive

**Q.** With O=c1[nH]cnc2[nH]ncc12 as the compound, how does the outcome read?
**A.** inactive

**Q.** For CC(C)CC(C)O (stereo not given), which outcome is on record?
**A.** inactive
